Shown are actives, neighbours in structure and some others; about 2.1% of the full set was active somewhere.
Abeta yeast res = A-beta toxicity reversal in yeast | yeast expressing A-beta42, growth rescue, OD600, 48 h; response scale: 0% DMSO, 100% iron-clioquinol control | Potency, µM (series often up to 46.1 µM), usual class: activators | 410,000 tested, 0.063% active; also: nearly all actives have a fitted effect of over 55% in size
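Growth rescue measured by 600 nm absorbance after 48 h yeast culture at 30 C with compound. Values normalized between DMSO and an equimolar ferric chloride plus clioquinol control.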
aSyn yeast inh = alpha-synuclein toxicity inhibition in yeast | Yeast expressing alpha-synuclein, growth rescue, BacTiter-Glo, 24 h | Potency, µM (titrated, usually from 46.1 µM), for the others: at the highest dose growth rescue (activation), usual class: activators | 370,000 tested, 0.14% active; also: % of control where 0% means no effect; nearly all actives have a fitted effect of over 65% in size
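Galactose-induced alpha-syn yeast (OD600=0.02, raffinose-pregrown) + pinned cpd, 24 hr, 30 deg C; growth by BacTiter-Glo luminescence. Growth restoration scores as activation.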
FUS suppressor = suppressors of FUS proteinopathy in yeast. S. cerevisiae FUS-expressing, growth rescue, OD600, 24 h. Potency, µM (doses to about 76.6 µM), most hits filed as activators. 390,000 tested, 0.24% active. AID 1347120;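 also: plate controls were DMSO vehicle for no effect and reference control for full effect; nearly all actives have a fitted effect of over 55% in size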
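Yeast expressing FUS under galactose induction, OD 0.005 in 2% galactose medium; compounds in a dilution series, 24 h at 30C. Growth rescue by absorbance at 600 nm; CP55940 positive control, DMSO negative.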
TDP-43 yeast inh = TDP-43 toxicity inhibition in yeast. Potency, µM (top dose mostly 46.1 µM), inactives show at the top dose growth rescue (activation), most hits filed as activators. TDP-43 expressing yeast growth rescue, BacTiter-Glo, 24 h. 410,000 tested, 1.8% active; also: % of control where 0% means no effect; nearly all actives have a fitted effect of over 50% in size
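In this qHTS, compounds that restore growth of yeast expressing TDP-43 appear as activators. Cells (OD600=0.02, galactose medium, raffinose-pregrown) are incubated with compound 24 hr at 30 deg C and growth is quantified by BacTiter-Glo.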
* marks the source's active call; other numbers are inactive results; i = inactive; u = inconclusive; x = no result given; [ ] = another dose, or the depositor's remark. Calls follow the shape of the dose curve; as a rule, active = well fitted curve in the direction sought with a large enough effect; inconclusive = small, poorly fitted or top-dose-only effect, or another doubt; inactive = no such curve, though single readings can be large; an effect the other way counts as inactive or inconclusive. Potency is read from the fitted curve at half-maximal effect.

SMILES | Abeta yeast res | aSyn yeast inh | FUS suppressor | TDP-43 yeast inh
O=C(NC(=S)Nc1ccc(-c2ccccc2)cc1)c1ccccc1 | i | 14% | i | -7%
Cc1ccc(Cl)cc1NS(=O)(=O)c1ccc2oc(=O)c3ncn(C)c3c2c1 | i | x | i | -10%
O=C(N/N=C/c1c[nH]c2ccccc12)c1ccn(Cc2ccc(Cl)cc2)n1 | i | 1% | i | 10%
CCCCOCCCNC(=O)C[C@H]1C[C@@]2(C(=O)OCC)CCCC3=C2N(CCC3)C1=O | x | x | i | x
CCC(C)Sc1ccc(-c2nc3ccc(C)cn3c2NCc2ccccc2)cc1OC (configuration not stated) | i | -55% | u | -46%
O=C(Nc1cccc(OC(F)(F)F)c1)c1cccc2c(-c3cccnc3)coc12 | i | -16% | u | 32µM*
COc1cc(OC)cc(C(=O)NCCN2C(=O)C3C4C=CC(C4)C3C2=O)c1 (configuration not stated) | x | x | i | x
C[C@@H](Nc1nc(Cl)nc2nc[nH]c12)c1ccccc1 | x | -2% | x | x
CC(C)(C)n1nc(-c2ccc(Cl)cc2)c2c(N)ncnc21 | i | 2.5µM* | i | -46%
CC1Cc2ccccc2N1C(=O)/C=C/c1cccc(F)c1 (configuration not stated) | i | 6% | i | 20µM*
O=C(CNC(=O)c1cccc(F)c1)OCCOc1cccc(Cl)c1 | i | 8% | i | 13µM*
CN(C(=O)c1cccc(NC(=O)Cc2ccc([N+](=O)[O-])cc2)c1)C1CCCCC1 | i | 2% | u | 12%
COc1ccc(C(C)=O)cc1CSc1nnc(Nc2ccc(C)cc2C)s1 | i | u | i | 20µM*
COCCCN1C(=O)[C@H](CC(=O)NCc2cccc3ccccc23)[C@]2(C(=O)OC)CCCCC=C12 | x | x | i | x
O=C(Cc1ccccc1)NCCn1ccc2ccccc21 | i | -2% | i | u
CCN(CC)/[N+]([O-])=N/OCOC(=O)c1ccccc1OC(C)=O | x | 9% | x | x
COc1ccc(Cc2nn3c(-c4cc(OC)c(OC)c(OC)c4)nnc3s2)cc1 | i | -3% | u | 22µM*
CC(C)N1CCCCC(NC(=O)c2c(F)cccc2F)C1=O (configuration not stated) | x | x | i | x
CCOc1ccccc1NC(=O)NNC(=O)c1ccc2ccccc2c1 | i | 2% | i | 17%
O=C(NCc1ccccc1)c1ccc(-c2ccc(F)c(F)c2)c2ccoc12 | i | -1% | i | -8%
Cc1ccccc1NC(=O)c1nc(S(C)(=O)=O)ncc1Cl | i | 18% | i | 10µM*
O=C(CCl)N=c1sccn1Cc1ccccc1Cl | i | 4% | i | 22µM*
COC1=C[C@H](C(=O)NCc2ccccc2)[C@H](C)[C@@H](c2ccccc2)CC1=O | x | x | i | x
CC(C)(O)c1cc2ccc(C#Cc3ccsc3)cc2c(=O)o1 | i | 1% | i | 25µM*
Cc1ccccc1NS(=O)(=O)c1ccc(C(=O)N2CCCC2)cc1 | i | -2% | x | 1%
SMILES | Abeta yeast res | aSyn yeast inh | FUS suppressor | TDP-43 yeast inh
CN(CCCOC(=O)c1occ2ccccc12)C1CN(Cc2cn(Cc3ccccc3Cl)nn2)S(=O)(=O)C1 (configuration not stated) | x | x | i | x
O=C(COc1ccccc1Cl)Nc1ccc(N2CCN(C(=O)c3ccccc3)CC2)cc1 | i | 0% | i | 22µM*
COc1ccccc1NC(=O)OC1CCC12CCCCC2 (configuration not stated) | x | x | i | x
COc1cc2ccccc2cc1C(=O)N1CCN(C(C)=O)CC1 | i | -2% | i | 11%
Brc1c(-c2ccccc2)nc2n1Cc1ccccc1-2 | i | u | i | 13µM*
C=Cc1ccc(Cn2c(C(=O)O)c(CNCc3cccs3)c3ccc(C)cc32)cc1 | i | x | u | 0%
c1ccc(Sc2ncnc3ccccc23)cc1 | i | 9% | i | 13µM*
CCc1ccc(C(C)NC(=S)NC2CCCCC2)cc1 (configuration not stated) | 10µM* | -16% | i | u
COc1cccc(N2CCN(CC(=O)N(C)Cc3ccccc3Cl)CC2)c1 | x | x | i | x
CC(=O)N1CCc2c(sc3c2c(=O)n(-c2ccccc2Cl)c(=O)n3Cc2cccc(C)c2)C1 | i | x | u | 35µM*
S=C(Nc1ccc(Cl)c(Cl)c1)N1CCCC1 | i | -6% | i | 3.2µM*
O=S(=O)(Nc1ccc(F)cc1Cl)c1ccc(-c2cnc(C3CC3)o2)cc1 | u | u | i | 35µM*
CC(C)Oc1ccc(/C=C/C(=O)NCC2COc3ccccc3O2)cc1 (configuration not stated) | u | 2% | i | 18µM*
Cc1ccc(C2=CC(c3ccccc3)n3ncnc3N2)cc1 (configuration not stated) | i | 8% | i | 13µM*
N/C(=N\OC(=O)C1CCCCC1)c1cccc(Br)c1 | i | -36% | i | -45%
O=C(NCCc1c[nH]c2ccccc12)OCc1cn(Cc2cccc(C(F)(F)F)c2)nn1 | x | x | i | x
Cc1ccc(CC(=O)N(Cc2nc(-c3ccc(C)cc3)no2)C(C)C)cc1 | i | x | i | 25µM*
CC1C/C(=C/c2cccn2C)C(=O)/C(=C/c2cccn2C)C1 (configuration not stated) | i | 5% | i | 13µM*
O=C(COc1ccccc1)Nc1ccccc1C(=O)NCc1ccco1 | i | 1% | i | 20µM*
O=c1cc(CSc2ccc([N+](=O)[O-])cc2)nc2sccn12 | i | 16µM* | i | 15%[9.22 µM]
CCCCCc1c(O)c2ccccc2[nH]c1=O | i | -4% | i | 6%
Cc1ccnc2nc(C(=O)OCCOc3ccccc3)nn12 | i | -14% | i | -3%
O=C(COc1ccc(Cl)cc1)Nc1nnc(-c2ccc3c(c2)CCCC3)o1 | i | 29% | i | u
OC(CN1C=CCc2ccccc21)c1ccc(Cl)cc1Cl (configuration not stated) | x | -6% | x | x
COC(=O)CS(=O)(=O)c1nc2ccccc2nc1N1CCCCC1 | i | x | i | 20µM*
CN(C)c1ccc(/C=C2\C=Cc3ccccc32)cc1N | x | 2% | x | x
Fc1ccc2cnc(-c3ccccc3)c(-c3ccc(C(F)(F)F)cc3)c2c1 | i | -15% | i | 48%

Screening data deposited in PubChem BioAssay by National Center for Advancing Translational Sciences (NCATS).
